About 1,100 (1.7%) of roughly 63,000 compounds were called active. Many of the other results were omitted from the sample, so actives are more common in it than they were. Measured potencies and affinities stand elsewhere. A number with no mark means an inactive call.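 How the source made its calls: active means compounds whose percent cytotoxicity in the single-dose primary screen, scaled between solvent and toxic-drug controls, exceeds 50; inactive means the rest.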

This test can be described thus: cytotoxicity in KRAS-transformed pancreatic duct cells, primary screen, cell-based, fluorescence, HTS (AID 431).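 Further: 0% = DMSO solvent wells and 100% = doxorubicin-treated wells.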 The settings on record: HPDE-C7K KRASV12 cells, Alamar Blue viability, 48 h; at 10 µM; stronger effect = higher value. A general note: The colour change of resazurin is a common sign of viable cells or microbes.
Take `COc1ccc(NCc2ccc(OC)c(OC)c2)cc1`: the cytotoxicity was -7.9%.

For `CS(=O)(=O)N1CCc2cc(-c3csc(NC(=O)Cc4cccs4)n3)ccc21`, the cytotoxicity is 2.8%.

As for `COc1ccc(C(C(O)C(=O)c2c[nH]c3ccccc23)N2CCN(c3ccc(OC)cc3)CC2)cc1` (configuration not stated), the cytotoxicity was 50.4% (active).

On to `CN(Cc1ccccc1)C(=O)CCCn1c(=O)[nH]c2cc(Cl)ccc2c1=O`, for which the cytotoxicity was -8.5%.

As for `CCN(CC)CCNC(=O)c1c(C)oc2cc(Br)c(OC)cc12`, the cytotoxicity is 15.1%.

For `CSc1nnc2n(CCc3ccccc3)c(=O)c3c4c(sc3n12)CCCC4`, the cytotoxicity is 15.3%.

As to `O=C(Nc1ccc2oc(Cc3ccc(Cl)cc3)nc2c1)c1cccnc1`, the cytotoxicity was 58.3% (active).

Take `OCc1ccnc2c(O)cccc12`: the cytotoxicity was 11.7%.

On to `O=C(Nc1ccc(N2CCN(C(=O)c3ccco3)CC2)c(Cl)c1)c1cccs1`, for which the cytotoxicity is -1%.

In the case of `CCc1sc(C(=O)NC)cc1Br`, the cytotoxicity was -2.9%.

Regarding `Cc1cc(S(=O)(=O)N2CCC(NC(=O)C34CC5CC(CC(C5)C3)C4)CC2)ccc1-n1cnnn1`, the cytotoxicity was -5.5%.

As to `c1ccc2c(c1)ncn2Cc1nnc2sc(-c3ccncc3)nn12`, the cytotoxicity was 0.8%.

`COc1cc(OC)cc(-n2nnnc2SCC(=O)N2CCCC2)c1`: the cytotoxicity is -16%.

As to `O=C(NCCc1cn2ccccc2n1)c1ccc(Br)o1`, the cytotoxicity is -1.7%.

In the case of `c1ccc(-c2oc3ncnc(NCCCn4ccnc4)c3c2-c2ccccc2)cc1`, the cytotoxicity was 17.3%.

Consider `CC1CCCC(C)N1C(=O)Cn1c(SCC(=O)Nc2ccc3c(c2)OCO3)nc2ccccc21` (configuration not stated), for which the cytotoxicity is 8.4%.

As to `Cc1ccc(S(=O)(=O)N(C)Cc2nc(-c3ccc(Br)cc3)no2)cc1`, the cytotoxicity is -5%.

For the compound `COCc1[nH]nc2c1C(c1ccc(F)cc1F)C(C#N)=C(N)O2` (configuration not stated), the cytotoxicity was -13.5%.

As to `O=C(Nc1nc2ccccc2[nH]1)c1ccc(F)cc1`, the cytotoxicity is -12%.

Take `O=C(CCc1ccccc1)Nc1ccc(N2CCOCC2)cc1`: the cytotoxicity is 2.6%.

With `COc1cc(-c2nnc3sc(-c4cccs4)nn23)cc(OC)c1OC`, the cytotoxicity was 62.9% (active).

For `Cc1onc(-c2ccccc2)c1C(N)=O`, the cytotoxicity is 50.5% (active).

For `O=C(CN(Cc1ccco1)C(=O)CNS(=O)(=O)c1ccccc1)NCc1ccc(F)cc1`, the cytotoxicity is 2.2%.

Consider `CCN(CC(=O)NCc1cccs1)S(=O)(=O)c1cccc(C(C)=O)c1`, for which the cytotoxicity was -12.5%.

For the compound `CC(C)c1nnc(NC(=O)CCS(=O)(=O)c2nc(-c3cccs3)cc(C(F)(F)F)n2)s1`, the cytotoxicity is 43.6%.

For `O=C(CSc1nc2cc(Cl)ccc2s1)NC(=O)NCc1ccco1`, the cytotoxicity is -8.3%.

On to `COc1cccc(Oc2nnnn2-c2ccccc2)c1`, for which the cytotoxicity is -16.1%.

As for `Clc1ccc(-c2nc(NCCN3CCOCC3)c3ccccc3n2)cc1`, the cytotoxicity was 40.9%.

As to `CC(C)(C)OC(=O)N1CCC[C@@H]1C(=O)N1CCC(C(=O)O)CC1`, the cytotoxicity was 8.3%.

In the case of `N#CC1=C2SCN(c3ccccc3)CN2C(=O)CC1c1cccs1` (configuration not stated), the cytotoxicity is 2.6%.

Take `CCOC(=O)C1=C(c2ccccc2)NC(SCC(=O)Nc2ccccc2C)=C(C#N)C1c1ccco1` (configuration not stated): the cytotoxicity is 39%.

Consider `CCc1cc2c(N3CCN(c4nnc(CC)s4)CC3)ncnc2s1`, for which the cytotoxicity is 19.4%.

For `Cc1nonc1NC(=O)CSc1nc2cc(Cl)ccc2c2c1CCCC2`, the cytotoxicity is 36.2%.

Take `COc1ccc(OC)c(Nc2cc(C(=O)NCCCN3CCOCC3)c3ccccc3n2)c1`: the cytotoxicity was 1.8%.

As for `CCN(CC)c1ccc(NC(=O)c2cnc3ccccn3c2=O)c(C)c1`, the cytotoxicity was 3.9%.

With `Cc1onc(-c2ccccc2)c1C(=O)Nc1ccccc1N1CCOCC1`, the cytotoxicity was 4.2%.

In the case of `Cc1c(C(=O)OC(C)C)[nH]c2c1C(=O)CCC2`, the cytotoxicity is 18%.

As for `CCNC(=O)C1CC(=O)N(Cc2ccc3c(c2)OCO3)C(=Nc2ccc(F)cc2)S1` (configuration not stated), the cytotoxicity is 62.1% (active).

As for `Cc1ccc(C(=O)Nc2cccc(C(=O)NCc3ccco3)c2)cc1`, the cytotoxicity was 66.2% (active).

As for `CCCCOc1cc(C)nc(NCc2ccccc2)n1`, the cytotoxicity was -11.6%.

Regarding `O=C(O)c1cc(NCc2c(F)cccc2Cl)ccc1N1CCOCC1`, the cytotoxicity is -14.3%.

Regarding `CCOC(=O)CSC1=C(C#N)C(c2ccccc2OC)CC(=O)N1` (configuration not stated), the cytotoxicity is 30.7%.

Take `CCOc1cc(NC(=O)c2ccccn2)c(OCC)cc1NC(=O)CC(C)C`: the cytotoxicity is 9.9%.

Consider `CCOC(=O)C(C)Oc1ccc(C2NC(=O)NC(C)=C2C(C)=O)cc1Br` (configuration not stated), for which the cytotoxicity was 8.9%.

Consider `CCCC(C(=O)NCc1ccc(OC)cc1)N(Cc1ccco1)C(=O)c1snc(C(N)=O)c1N` (configuration not stated), for which the cytotoxicity is -4%.

As for `CCSc1nnc(NC(=O)c2cccs2)s1`, the cytotoxicity was 22.4%.

For `CCN(CC)C(=O)CSc1nc(C)cc(-c2cccs2)c1C#N`, the cytotoxicity is 2.8%.

Consider `OC(COc1ccc(Cl)c2ccccc12)CN1CCN(c2ccccn2)CC1` (configuration not stated), for which the cytotoxicity was 18.3%.

In the case of `Cc1ccc2nc(N3CCC(C(=O)O)CC3)nc(-c3ccccc3)c2c1`, the cytotoxicity was 1%.

Consider `CCOC(=O)c1cc2c(ccn2C)n1CC(=O)N1CCN(c2ccc(F)cc2)CC1`, for which the cytotoxicity is -18.9%.

As to `Cc1ccc(SCc2nc(-c3ccccc3)no2)cc1`, the cytotoxicity was -10.8%.

On to `CCOc1ccc(-n2c(Cc3cc(=O)[nH]c(=O)[nH]3)nnc2SC(C)C)cc1`, for which the cytotoxicity is -20.5%.

As for `O=S(=O)(Nc1cccc(-c2cn3ccsc3n2)c1)c1ccc(F)cc1`, the cytotoxicity was 42.2%.

Consider `O=C(CCOc1ccccc1)OCC(=O)c1cc2ccccc2o1`, for which the cytotoxicity was -20.1%.

For `CCOC(=O)N1CCC(NC(=O)Cn2c3c(c(-c4ccccc4Cl)cc2=O)CCC3)CC1`, the cytotoxicity was 4.9%.

Consider `CCOC(=O)N1CCC(NC(=O)C2CCC(CNS(=O)(=O)c3ccc(OC)cc3)CC2)CC1` (configuration not stated), for which the cytotoxicity is 0.5%.

Take `Cc1c(NC(=O)Nc2ccc(Cl)cc2)c(=O)n(-c2ccccc2)n1C`: the cytotoxicity was -17%.

Consider `COc1cccc(-c2nnc3n2N=C(c2cccc(Br)c2)CS3)c1`, for which the cytotoxicity was -14.8%.

Turning to `CCSC1=C(C#N)C2(CCCCC2)C(C#N)=C(N)N1`, the cytotoxicity is 1.2%.

Take `Cc1cccc2sc(NC(=O)CN(C)S(=O)(=O)c3cccs3)nc12`: the cytotoxicity was 28.8%.

Take `N#Cc1nc(-c2ccco2)oc1NCc1ccc(F)cc1`: the cytotoxicity was 10.2%.

As to `COc1ccc(N(Cc2cc3ccccc3[nH]c2=O)C(=O)C2CCCO2)cc1` (configuration not stated), the cytotoxicity is 14.6%.

Turning to `CC(=O)NC(CC(C)C)C(=O)NC(=O)NCc1ccccc1` (configuration not stated), the cytotoxicity was 15.8%.

In the case of `CC1(C)CC(=O)C2=C(C1)NC(SCC(=O)Nc1ccccc1)=C(C#N)C21CCCCC1`, the cytotoxicity is -9.5%.

For the compound `Cc1nn(C(C)(C)C)c(OC(=O)c2cccs2)c1S(=O)(=O)c1ccccc1`, the cytotoxicity was 64% (active).

For the compound `CCOC(=O)c1sc(NC(=O)c2ccco2)nc1-c1ccccc1`, the cytotoxicity is -7.2%.

With `COc1ccccc1/C=c1\sc2nc(-c3ccncc3)nn2c1=O`, the cytotoxicity is -13.5%.

Regarding `CCOC(=O)N1CCC(NC(=O)Cn2cccc2C(=O)c2ccccc2)CC1`, the cytotoxicity was -6.2%.

Consider `CCOc1cccc(-n2nnnc2-c2ccc(OC)cc2)c1`, for which the cytotoxicity was 52.1% (active).

Turning to `O=C(Nc1ccc2oc(=O)ccc2c1)c1cccnc1`, the cytotoxicity was 7.9%.

Consider `COc1ccc(S(=O)(=O)N(C)CC(=O)N2CCC(C)CC2)cc1Cl`, for which the cytotoxicity is 9.5%.

For `C(=C\c1ccccc1)/CN1CCN(C(c2ccccc2)c2ccccc2)CC1`, the cytotoxicity was 2.8%.

Regarding `COc1ccc(-c2cc(C(=O)N3CCN(C(c4ccccc4)c4ccccc4)CC3)no2)cc1`, the cytotoxicity is 2.7%.

Regarding `O=C(Nc1cccnc1)c1ccc(COc2ccccc2Br)o1`, the cytotoxicity is 30.3%.

Regarding `CCOC(=O)CSc1nnc(CNC(=O)c2ccco2)n1C`, the cytotoxicity is -0.1%.

Turning to `CCCCOc1ccc(C(=O)N2CCCCCC2)cc1`, the cytotoxicity is -8.5%.

Consider `CCOc1ccc(Cl)cc1S(=O)(=O)n1nnc2ccccc21`, for which the cytotoxicity is 4.6%.

Turning to `COC(=O)C(C)Sc1nc2c(c(=O)[nH]c(=O)n2C)n1CCCc1ccccc1` (configuration not stated), the cytotoxicity was -4.9%.

In the case of `COc1cc(-c2nnc(COc3ccc4ccccc4c3)o2)cc(OC)c1OC`, the cytotoxicity is 36.9%.

Consider `CCOc1cc2c(C#N)c(N3CCOCC3)nc(N)c2c(N)n1`, for which the cytotoxicity is 22.5%.

Take `COC(=O)c1ccc(CSc2nc3c(cnn3-c3ccc(F)cc3)c(=O)[nH]2)o1`: the cytotoxicity is 1.7%.

`CN1CCc2nc(SCC(=O)Nc3ccc(F)cc3)c(C#N)cc2C1`: the cytotoxicity is -5%.

In the case of `Clc1ccc(OCCn2ccnc2)c(Cl)c1`, the cytotoxicity is -10.5%.

Regarding `COC(=O)C1=C(C)N=c2s/c(=C/c3ccoc3)c(=O)n2C1c1ccccc1` (configuration not stated), the cytotoxicity was 8.9%.

With `Cc1oc(-c2cccc(Cl)c2)nc1CN1CCC(C(=O)N2CCN(c3ccccc3F)CC2)CC1`, the cytotoxicity was 62% (active).

Turning to `CCOC(=O)N1CCC(NC(=O)c2cc(C(=O)Nc3cccc(OC)c3)ccc2CO)CC1`, the cytotoxicity is 1.1%.

Turning to `O=C(NCc1ccco1)c1cc(-c2ccncc2)nc2ccccc12`, the cytotoxicity is -8.1%.

As to `COc1cc2c(cc1OC)CN(C(=O)CSc1nnc3scc(-c4ccccc4)n13)CC2`, the cytotoxicity was 1.3%.

Consider `COc1ccc(-c2nc(SCC(=O)NCc3ccco3)c(-c3ccccc3)[nH]2)cc1OC`, for which the cytotoxicity was -6.7%.

As for `O=C(Nc1ccc2c(c1)OCCO2)C1CCN(C(=O)c2ccc(Br)cc2)CC1`, the cytotoxicity was 4.7%.

In the case of `C=CCn1c(SCC(=O)N2CCN(C(=O)c3ccco3)CC2)nc2sc(CC)cc2c1=O`, the cytotoxicity is -11.5%.

For `COc1ccc(Cl)cc1NC(=O)c1cccnc1`, the cytotoxicity is -1.6%.

As for `COc1ccc(-n2c(SCC(=O)c3c(N)n(C)c(=O)n(C)c3=O)nc3ccccc32)cc1`, the cytotoxicity was 7.4%.

Turning to `COc1ccc(-n2nnnc2S(=O)(=O)CC(=O)N2CCCCC2)cc1`, the cytotoxicity was 56.8% (active).

In the case of `COc1cccc2sc(Nc3nc(-c4ccccn4)cs3)nc12`, the cytotoxicity is 58.6% (active).

`Cc1nnc(C)n1/N=C/c1cc(Br)cc(Br)c1O`: the cytotoxicity was 86.5% (active).

As to `CCOc1ccccc1N1CCN(C(=O)Nc2cccc(Cl)c2)CC1`, the cytotoxicity was -2.1%.

As for `c1coc(CNc2nc(N3CCCCC3)nc3ccccc23)c1`, the cytotoxicity is 38.2%.

On to `CCc1nc(C)ccc1OCC(=O)O`, for which the cytotoxicity is -10.4%.

Turning to `N#Cc1c(NCCO)nc(NCc2ccccc2)c2c1CCN(Cc1ccccc1)C2`, the cytotoxicity is 40.8%.

For the compound `O=C1N(CC(=O)N2CCc3ccccc32)CCN1Cc1ccccc1Cl`, the cytotoxicity is -7.2%.

`O=C(c1ccco1)N1CCN(c2c(-c3ccccc3)c3cc(Cl)ccc3[nH]c2=O)CC1`: the cytotoxicity is 81.6% (active).
